# Data published in PubChem BioAssay.
# A number with no mark means an inactive call. How the calls were made is not given here.
# Molecular target: L-lactate dehydrogenase (Plasmodium falciparum (isolate CDC / Honduras)) (UniProt Q27743)
# Assay: PfLDH activity inhibition – cell lysate, 3D7 strain, counter-screen for P. falciparum growth inhibition project (AID 2304);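 further: 0% = vehicle and 100% = reference inhibitor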
# Settings: P. falciparum 3D7 crude extract, LDH APAD/NBT absorbance; at 2 µM; active compounds read high
# Chain of L-lactate dehydrogenase (Plasmodium falciparum (isolate CDC / Honduras)) (Q27743 whole entry, looked up): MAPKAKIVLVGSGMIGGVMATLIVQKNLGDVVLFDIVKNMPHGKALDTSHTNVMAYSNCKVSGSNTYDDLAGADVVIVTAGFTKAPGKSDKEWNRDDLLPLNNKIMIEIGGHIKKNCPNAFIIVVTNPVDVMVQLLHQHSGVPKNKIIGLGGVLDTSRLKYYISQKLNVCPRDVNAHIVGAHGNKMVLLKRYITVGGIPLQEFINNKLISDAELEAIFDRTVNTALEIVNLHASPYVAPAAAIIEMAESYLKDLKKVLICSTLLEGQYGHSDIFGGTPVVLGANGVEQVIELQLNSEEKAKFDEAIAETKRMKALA
row,SMILES,inhibition
1,COc1cccc(-n2ncc3c(N/N=C/c4ccc(CN(C)CCN(C)C)cc4)ncnc32)c1,-2%
2,COc1cc(CCNCC(O)c2ccc([N+](=O)[O-])c(OCc3ccccc3)c2)cc(OC)c1OC (centres undefined),-3%
3,O=C(Nc1cccc(Cl)c1)c1cc2ccccc2cc1O,-8%
4,Clc1cccc(C=NNc2ccnc3cc(Cl)ccc23)c1,-4%
5,CN(C)Cc1ccc(CNC2CCN(Cc3ccccc3Cl)CC2)cc1,-3%
6,Cc1ccc(Cn2ccc3c4c(N)nc(N)nc4ccc32)cc1,-6%
7,COc1cc(Nc2nccc(-c3c(-c4cccc(NC(=O)c5c(F)cccc5F)c4)nn4ncccc34)n2)cc(OC)c1OC,1%
8,Cn1cccc1C(=O)Nc1cccc(-c2nn3ccccc3c2-c2ccnc(Nc3ccc4c(c3)OCCO4)n2)c1,4%
9,O=C(Nc1ccccc1)Nc1cccc(-c2nn3c(OCCN4CCCC4)cccc3c2-c2ccncc2)c1,4%
10,COc1cccc(-c2nc(Nc3ccncc3)c3ncn(C)c3n2)c1,-1%
11,CO/N=C(\C)c1ccc2c(c1)CCN(CCC1CCC(NC(=O)c3cccc(-c4noc(C)n4)c3)CC1)CC2 (centres undefined),-1%
12,Cc1[nH]nc2ccc(-c3cc(OC[C@@H](N)Cc4ccccc4)cnc3-c3cc4ccccc4s3)cc12,-3%
13,Oc1ccc(CCNCCCCCNCCCc2ccc(Cl)cc2)cc1O,-3%
14,Cc1cccc(Cn2ccc3c(N)nc(N)nc32)c1,5%
15,CCN(CC)CCCN(C(=O)Nc1cc(F)cc(F)c1)c1nc(-c2ccc(F)cc2)cs1,0%
16,Fc1ccccc1C=NNc1ccnc2cc(Cl)ccc12,-2%
17,CN(C)c1ccc(NC(=O)Nc2ccnc3ccccc23)cc1Br,3%
18,COc1cc(OC)cc(C(=O)Nc2nc(-c3ccc(NC(=O)c4ccccc4)cc3)cs2)c1,-1%
19,CCc1cc2c3c(N)nc(N)nc3ccc2n1C(C)(C)C,-11%
20,C[C@@H]1CN(c2ccc3[nH]cc(Sc4ccc(-c5cccs5)cc4)c3c2)C[C@H](C)N1,-4%

row,SMILES,inhibition
1,NS(=O)(=O)c1cccc(N=Cc2c(O)[nH]c3ccc(S(=O)(=O)Cc4c(Cl)cccc4Cl)cc23)c1,4%
2,CN(c1ccc(NC(=O)Nc2cc(C(C)(C)C)on2)cc1)c1ccnc(NCCN2CCOCC2)n1,-5%
3,N#Cc1cnc(Nc2ccc(Oc3ccccc3)cc2)nc1Nc1cccc(S(N)(=O)=O)c1,3%
4,CNC(=O)c1ccc(/C=C/C(=O)N2CCc3ccc(-c4ccccc4)cc3C2c2cccc(C(F)(F)F)c2)cc1 (centres undefined),5%
5,CCN(CC)CCCC(C)Nc1nc(C=Cc2ccc(Br)cc2)nc2cc(Cl)ccc12 (centres undefined),-6%
6,CCn1c(-c2nonc2N)nc2c(-c3cc4ccccc4s3)ncc(C(=O)N3CCC(N)C3)c21 (centres undefined),5%
7,N#Cc1ccc(C(=O)Nc2cc(-c3cccc(O)c3)cc3[nH]ncc23)cc1,-1%
8,Clc1ccc(C=NNc2ccnc3cc(Cl)ccc23)cc1,-3%
9,Cc1ccccc1Cn1ccc2c3c(N)nc(N)nc3ccc21,-4%
10,O=C(Nc1ccc(OC2CCN(CC3CC3)CC2)c(Cl)c1)c1ccc2ncccc2c1,-2%
11,CCN(CC)CCNC(=O)c1ccc(N=Cc2c(O)[nH]c3ccc(S(=O)(=O)Cc4c(Cl)cccc4Cl)cc23)cc1,3%
12,CCS(=O)(=O)c1ccc(OC)c(Nc2nccc(-c3c(-c4cccc(NC(=O)c5c(F)cccc5F)c4)nn4ncccc34)n2)c1,-5%
13,COc1ccc(NC(=O)c2ccc(-c3cccc(OCc4ccccc4)c3)cc2)cc1N1CCN(C)CC1,-1%
14,Brc1ccsc1-c1nc(NC2CCN(Cc3ccccc3)CC2)no1,-2%
15,Cc1nc2ccccc2n1C1C[C@H]2CC[C@@H](C1)N2CCC1(c2ccccc2)CCN(C(=O)Nc2ccc(C(F)(F)F)cc2)CC1 (some centres undefined),-2%
16,O=c1c2cccnc2sn1-c1ccccc1,0%
17,CCCCNC(=O)C1CCCN(C(=O)c2ccc(O)c(-c3ccc(Cl)c(Cl)c3)c2)C1 (centres undefined),2%
18,CCc1cc(-c2n[nH]c(C(F)(F)F)c2-c2ccccc2)c(O)cc1OC,1%
19,O=C(O)c1ccc(-c2cnc3ccc(NC4CCC(O)CC4)nn23)cc1 (centres undefined),3%
